Measured values taken from ChEMBL document CHEMBL3433997, “St. Jude Leishmania screening dataset” (2016).

How the values were obtained:
Assay type in all cases: functional
[1] = target: Solute carrier family 2, facilitated glucose transporter member 1 (Homo sapiens) (UniProt P11166); test: ST_JUDE_LEISH: Cytotoxicity at 2uM final concentration against transgenic Leishmania Mexicana promastigotes LmGLUT1 that are glucose transport deficient and complemented with the human glucose transporter GLUT1. Activity is measured by DNA content using SYBR green in vitro
Solute carrier family 2, facilitated glucose transporter member 1 (Homo sapiens), sequence (P11166 whole entry): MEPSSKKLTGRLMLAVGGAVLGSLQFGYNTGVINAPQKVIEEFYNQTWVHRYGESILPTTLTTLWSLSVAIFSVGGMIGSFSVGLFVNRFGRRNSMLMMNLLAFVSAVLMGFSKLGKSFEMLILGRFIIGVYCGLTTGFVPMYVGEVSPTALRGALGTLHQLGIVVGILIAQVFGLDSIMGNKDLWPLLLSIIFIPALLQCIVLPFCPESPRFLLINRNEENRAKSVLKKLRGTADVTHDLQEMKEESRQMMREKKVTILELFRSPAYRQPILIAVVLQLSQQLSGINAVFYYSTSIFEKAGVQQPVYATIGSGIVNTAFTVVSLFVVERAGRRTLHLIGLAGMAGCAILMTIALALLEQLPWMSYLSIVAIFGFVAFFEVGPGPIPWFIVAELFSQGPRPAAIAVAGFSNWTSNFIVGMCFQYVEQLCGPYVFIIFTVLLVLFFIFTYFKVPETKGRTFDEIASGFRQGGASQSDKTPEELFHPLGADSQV

[2] = target: Hexose transporter 1 (Plasmodium falciparum) (UniProt O97467); test: ST_JUDE_LEISH: Cytotoxicity at 2uM final concentration against transgenic Leishmania Mexicana promastigotes LmPfHT that are glucose transport deficient and complemented with the Plasmodium falciparum hexose transporter. Activity is measured by DNA content using SYBR green in vitro
[3] = target: Glucose transporter (Leishmania mexicana) (UniProt O61059); test: ST_JUDE_LEISH: Cytotoxicity at 2uM final concentration against transgenic Leishmania Mexicana promastigotes LmGT2 that are glucose transport deficient and complemented with the L. Mexicana glucose transporter 2. Activity is measured by DNA content using SYBR green in vitro

SMILES	inhibition [1] [%]	inhibition [2] [%]	inhibition [3] [%]
CCc1c(C)nc(-n2nc(C)cc2NC(=O)c2cccc3ccccc23)[nH]c1=O	-3.49	-1.41	3.73
COc1ccc2ncc(F)c(CCN3CC(O)C(CNCc4ccc5ccccc5c4)C3)c2n1 (centres undefined)	15.5	16.6	6.63
CCN1CCCC1CNC(=O)c1cc2c(-c3ccc(Cl)cc3)nn(C)c2s1 (centres undefined)	2.89	5.39	2.6
O=C(Nc1cc(C(F)(F)F)ccc1-n1cncn1)C1(c2ccccc2)CC1	-1.28	-1.95	0.27
O=C(Nc1ccc(-c2ccc(-c3nc4cc(C(F)(F)F)ccc4[nH]3)cc2)cc1)Nc1ccc(F)c(F)c1F	-0.4	-0.22	-1.44
CN1CCN(c2ccc(Nc3c(C(N)=O)cnc4cc(-c5ccoc5)ccc34)cc2)CC1	15.1	24.6	3.57
Cc1cccc2nc(-c3ccc(-c4cccc(CNCCCNS(C)(=O)=O)c4)s3)[nH]c12	0.75	2.35	-2.06
c1ccc(CCNCc2ccc(-c3cccc(CNc4ccc5ncccc5c4)c3)cc2)cc1	14.6	11.7	11.3
CN(C)CCCOc1ccc(CNCc2cccc(Oc3ccc(Cl)cc3)c2)cc1	6.24	2.32	3.82
COc1ccc2nccc(NC(=O)C3CCC(NCc4cnc(SC)c([N+](=O)[O-])c4)CC3)c2n1 (centres undefined)	10.5	10.3	20.7
c1ccc(CNCc2cccc(-c3cccc(-c4nc5ccccc5[nH]4)c3)c2)cc1	4.44	5.52	3.48
Nc1nc(N)c2c(ccc3c2ccn3Cc2ccccn2)n1	86.5	92	78
COc1ccc(C(=O)Nc2ccc(-c3nc4cc(C)ccc4[nH]3)cc2)cc1OC	3.99	2.08	3.84
c1cncc(-c2cccc(CNc3nccc(Nc4ccc(OCCN5CCOCC5)cc4)n3)c2)c1	0.48	1	0.07
Cc1ccc(-n2cc(CNCCc3nc(C)c[nH]3)c(-c3ccc(F)cc3)n2)cc1	4.34	3.49	2.6
c1ccc2c(c1)CN(Cc1cc3ccccc3[nH]1)CC1(CCN(Cc3c[nH]c4cnccc34)CC1)O2	1.1	-0.02	-0.44
O=C(/C=C/c1ccc(Cl)c(Cl)c1)NCCCCCN1CC[C@H](NC(=O)c2ccc3c(c2)OCO3)C1	5.7	5.13	3.74
CN(/N=C/c1ccc(Cl)cc1)c1nc(NCCc2ccc(O)cc2)nc(N2CCNCC2)n1	7.69	6.81	6.34
O=S(=O)(NCCN1CCCC1)c1ccc(-c2ccc(CNCc3ccc(F)cc3)cc2)cc1	7.2	6.71	4.15
COC(=O)CCn1c(C2CCN(CC3CCC(NC(=O)/C=C/c4ccc(Cl)c(Cl)c4)CC3)CC2)nc2ccccc21 (centres undefined)	0.97	2.03	3.04
CCN(CC)CC#Cc1ccc2[nH]c(C)c(Cl)c(=O)c2c1	3.66	3.51	4.12
N#Cc1ccc(-c2ccc(C(=O)NCCCCN3CCC(c4ccc5c(c4OCc4ccccn4)CCCC5)CC3)cc2)cc1	-0.71	1.73	0.17
COCCCNc1sc(S(=O)(=O)c2ccccc2)nc1S(=O)(=O)c1ccc(Cl)cc1	3.07	3.36	1.01
O=C(Nc1ccc(OC2CCN(Cc3ccco3)CC2)c(Cl)c1)c1ccc2ncccc2c1	4.38	2.97	2.34

SMILES	inhibition [1] [%]	inhibition [2] [%]	inhibition [3] [%]
COc1cccc(-c2nn(C)c3sc(C(=O)NCCN(C)Cc4ccccc4)cc23)c1	2.97	-0.73	2.24
COc1cccc(C(=O)NCCc2cccc(Cl)c2)c1Oc1ccccc1	1.18	2.48	1.65
Cc1ccccc1N1CCN(c2ccc(C(=O)Nc3ccccc3)cc2)CC1	-0.27	0.69	1.33
c1cc(C2=NC3CCCCC3N2)ccc1OCCCOc1ccc(C2=NC3CCCCC3N2)cc1 (centres undefined)	7.04	6.74	1.12
CCOC(=O)c1cc(=O)c2ccc(OCC#N)cc2o1	88.5	82.1	74.8
O=C(NC1CCN(CCC[C@]2(c3ccc(Cl)c(Cl)c3)CCCN(C(=O)c3ccccc3)C2)CC1)c1ccc(Cl)cc1	-0.59	-1.27	-2.33
O=C(NCCN1CCC(NC(=O)c2ccc(-c3ccccn3)s2)CC1)c1cccc(C(F)(F)F)c1	3.66	2.93	3.43
CN1CCCC1CCNCc1cccc(-c2cnc(N(C)C3CCCCC3)nc2)c1 (centres undefined)	102	102	101
COc1ccc2c(=NN=Cc3cccnc3)cc(C)[nH]c2c1	1.93	0.44	1.52
Cc1ccc(NC(=S)NC2CCN(CCCCCNC(=O)/C=C/c3ccc(Cl)c(Cl)c3)CC2)cc1Cl	-0.23	-0.31	-1.1
Cc1ccc(F)c(OCC2CCN(c3ncc(C(=O)NC4CC4)cc3Cl)CC2)c1	-1.14	2.1	1.1
Cc1nc(-c2cccc(C(=O)Nc3cnc4ccccc4c3)c2)no1	5.51	3.53	3.52
Cc1cc(N[C@@H](Cc2ccccc2)C(=O)NCCOc2ccccc2)nc(NCC2CCCCC2)n1	6	6.54	0.5
O=C(Nc1cccc(CN2CCCN(Cc3ccc(O)cc3)CC2)c1)c1cccc(F)c1	10.8	10.4	9.62
Cc1cccc2nc(-c3ccc(-c4cccc(NC(=O)Nc5ccc(Cl)cc5)c4)s3)[nH]c12	3.96	3.55	3.01
CNC(=O)CC(=O)NCCc1ccc(Cl)cc1	-0.63	1.17	0.06
CN1CCc2cc(I)c(O)cc2C1Cc1ccccc1Cl (centres undefined)	1.98	3.88	2.59
FC(F)(F)c1ccc2[nH]c(-c3ccc(-c4ccc(CNCC5CCCO5)cc4)s3)nc2c1 (centres undefined)	-1.55	0.38	-1.62
CN1CCN(CCCNCc2ccc(Nc3nccc(Nc4ccc(Oc5ccccc5)cc4)n3)cc2)CC1	0.09	1.17	1.48
c1ccc2c(NCCCCCCNc3ccnc4ccccc34)ccnc2c1	-2.25	-0.51	-2.32
O=C(Nc1ccc(OC2CCN(Cc3ccc(F)cc3)CC2)c(Cl)c1)c1ccco1	1.06	1.1	3.28
CCCCN(CCCC)/C(=N/c1cccc(Cl)c1Cl)Nc1ccc(C#N)cc1O	3.21	2.13	-4.06
Cc1ccc(O)c(-c2cc(C(=O)Nc3ccc(S(=O)(=O)N4CCCCCC4)cc3)[nH]n2)c1	-2.76	-1.17	-0.85
COc1cc(F)c2ncc(Cl)c([C@H](O)CN3CCC(NCc4ccc5c(n4)NC(=O)CO5)CC3)c2c1	-1.35	0.88	0.03
